This note sets out measurements from PubChem BioAssay AID1210 (NMMLSC, 2008).

Unmarked numbers belong to inactive results. The source made the active and inactive calls.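 Rule for the calls: active = blocks over 70% of labeled estradiol binding at 10 µM, or over a set limit at 100 nM; inactive = the rest.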

The target in this test is Estrogen receptor beta (Homo sapiens) (UniProt Q92731). As to the kind of experiment: ERbeta ligand binders by competition, primary screen, cell-based, Cos7 ERbeta-GFP, flow cytometry (AID 1210).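 Note: 0% = DMSO vehicle wells and 100% = complete loss of labeled estradiol signal.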 Particulars: fluorescent estrogen binding, at 10 µM, active compounds read high. (Flow cytometry measures light scatter and fluorescence of single cells or particles in a stream.)
Sequence of Estrogen receptor beta (Homo sapiens) (Q92731 whole entry, looked up): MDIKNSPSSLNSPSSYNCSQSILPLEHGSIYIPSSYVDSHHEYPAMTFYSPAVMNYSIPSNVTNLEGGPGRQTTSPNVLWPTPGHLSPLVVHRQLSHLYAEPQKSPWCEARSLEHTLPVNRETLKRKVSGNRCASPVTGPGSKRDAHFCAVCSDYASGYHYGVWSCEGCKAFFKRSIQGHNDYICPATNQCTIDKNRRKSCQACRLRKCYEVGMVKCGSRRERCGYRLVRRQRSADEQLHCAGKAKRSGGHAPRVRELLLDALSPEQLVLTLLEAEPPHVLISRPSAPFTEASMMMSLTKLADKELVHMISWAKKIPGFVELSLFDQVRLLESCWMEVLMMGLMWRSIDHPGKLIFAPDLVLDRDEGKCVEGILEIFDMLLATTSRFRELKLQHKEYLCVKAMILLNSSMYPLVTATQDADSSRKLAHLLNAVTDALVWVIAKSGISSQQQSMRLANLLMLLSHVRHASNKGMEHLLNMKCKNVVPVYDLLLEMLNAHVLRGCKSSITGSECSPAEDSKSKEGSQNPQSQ
On to `Cc1cc(=O)oc2c(CN3CCC(C)CC3)c(O)c(Cl)cc12`, for which the inhibition (in general, the percentage by which the read-out fell short of the control) was 20%.

Take `CC(C)C1Nc2ccc(S(N)(=O)=O)cc2C2C=CCC21` (centres undefined): the inhibition is 57%.

For the molecule `Cc1ccc2occ(C3NC(C(=O)O)CS3)c(=O)c2c1` (centres undefined), the inhibition is 62%.

For `O=C(Cc1cn2ccsc2n1)OCc1nc2ccccc2s1`, the inhibition is 58%.

Consider `O=C1/C(=C\c2ccco2)SC(=S)N1c1ccc(O)cc1`, for which the inhibition is 77% (active).

With `COc1cc(C=C(c2nc3ccccc3s2)c2nc3ccccc3s2)ccc1O`, the inhibition is 31%.

As to `COc1ccccc1N1CCN(C(=O)c2cc3c(s2)CCC3)CC1`, the inhibition was 22%.

Regarding `CC(=O)c1ccc2c(c1)C1C=CCC1C(C(=O)O)N2` (centres undefined), the inhibition was 19%.

Turning to `Oc1c(C=Nc2cccc3cccnc23)sc2ccccc12`, the inhibition is 31%.

In the case of `Cc1ccc2[nH]c(=O)c(C3C(C#N)=C(N)Oc4c3ccc3cccnc43)cc2c1` (centres undefined), the inhibition is 44%.

As to `CCOC(=O)C1=c2/c(=C/c3ccccc3OC)c(N)c(C#N)n2C(=O)C(c2ccccc2OC)S1` (centres undefined), the inhibition was 34%.

Regarding `COc1cc(C2Nc3c(F)cccc3C3C=CCC32)cc(Br)c1OC` (centres undefined), the inhibition was 0%.

`O=c1cc(-c2ccccc2Cl)oc2c(Br)ccc(O)c12`: the inhibition is 33%.

For the molecule `CC1CC(C(F)(F)C(F)(F)F)n2nc(C(=O)O)cc2N1` (centres undefined), the inhibition was 58%.

On to `O=C(NCc1ccco1)c1cc2c(s1)CSC2`, for which the inhibition is 32%.

In the case of `O=C(NCc1ccco1)c1cc2ccc(O)cc2oc1=O`, the inhibition is 44%.

In the case of `COc1ccc(C2CC(c3ccccc3)=NN2c2ccc(N)cc2)cc1` (centres undefined), the inhibition is 69%.

Consider `Fc1ccc2c(c1)[C@H]1OCC[C@H]1[C@@H](c1ccco1)N2`, for which the inhibition is 37%.

Take `CC(Oc1ccc(Cl)cc1Cl)C(=O)Nc1ccc2oc(-c3ccncc3)nc2c1` (centres undefined): the inhibition was 50%.

In the case of `CCOC(=O)CN1C(c2ccc(O)cc2)Nc2ccc(Br)cc2C1c1ccccc1` (centres undefined), the inhibition was 48%.

On to `C/C(N)=C(/C#N)C(=O)CSc1nnc(COc2ccccc2Cl)o1`, for which the inhibition was 44%.

Consider `CCCN(CCC)S(=O)(=O)c1ccc(NC(=O)Cc2cccs2)cc1`, for which the inhibition is 46%.

Take `O=C(COC(=O)CCOc1ccccc1)NCc1ccco1`: the inhibition is 54%.

Consider `CC(=O)c1sc2nc(SCC(=O)N3CCCCC3)[nH]c(=O)c2c1C`, for which the inhibition is 27%.

Regarding `COC(=O)c1ccc(C2Nc3ccc(/C(C)=N/NC(=O)C(OC)c4ccccc4)cc3C3C=CCC32)cc1` (centres undefined), the inhibition was 22%.

Take `COc1ccc(C(=O)N/N=C(\C)c2ccc3c(c2)C2C=CCC2C(c2ccccc2)N3)cc1` (centres undefined): the inhibition was 67% (active).

`Cc1c(Cl)cccc1NS(=O)(=O)c1ccc2c(c1)C1C=CCC1C(c1ccc(C(=O)O)cc1)N2` (centres undefined): the inhibition is 2%.

For the molecule `O=S(=O)(Nc1ncnc2sc3c(c12)CCC3)c1ccc2ccccc2c1`, the inhibition is 12%.

For the molecule `COc1cccc(-c2nnc(NC(=O)Cc3cccs3)s2)c1`, the inhibition was 30%.

As for `COc1cc(C2C(C#N)=C(N)Oc3cc(C)oc(=O)c32)cc2c1OCO2` (centres undefined), the inhibition was 32%.

For `O=c1[nH]c(N/N=C/c2ccc(O)cc2)nc2ccccc12`, the inhibition was 34%.

Consider `CCOC(=O)C1CCCN(C(=O)c2ccc(CS(=O)(=O)c3ccc(C)cc3)o2)C1` (centres undefined), for which the inhibition was 55%.

For the molecule `COc1ccccc1-c1nnc2sc(-c3cnccn3)nn12`, the inhibition is 40%.

In the case of `Cn1c(-c2ccc3nc(N)sc3c2)nc2cc(N)ccc21`, the inhibition was 68%.

As to `COc1ccc(CNC(=O)c2cc(-c3cccs3)on2)cc1`, the inhibition was 39%.

Regarding `O=c1cc(CSc2nnc(-c3cccs3)n2Cc2ccccc2)nc2sc3ccccc3n12`, the inhibition is 54%.

For `COc1cc(C(Nc2ccccn2)c2ccc3ccc(C)nc3c2O)cc(OC)c1O` (centres undefined), the inhibition is 0%.

Take `O=C(Nc1cccc(-c2cn3cccnc3n2)c1)c1ccc2c(c1)OCO2`: the inhibition is 26%.

Regarding `O=C(Nc1ccc(N2CCCC2)cc1)C(c1ccccc1)c1ccccc1`, the inhibition is 69%.
